Hits are enriched below; roughly 19% of the tested compounds scored in any of these assays.
HT1080 IDH1KD tx: toxicity to HT-1080 IDH1 knockdown cells (counter line) | 2% of 360,000 active | Potency, µM (top dose mostly 46.1 µM), without a hit: top-dose activity, negative = toxicity, hits mostly cytotoxic | HT-1080 IDH1 knockdown viability, ATP luminescence, 48 h;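 further: potency means the concentration at half of the fitted maximal effect; 0% = DMSO wells and -100% = cell-free medium wells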
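HT-1080-IDH1KD cells (IDH1 knocked down), 750/well in RPMI with 5% FBS, treated with compound 48 h at 37 degrees C. Viability by CellTiter-Glo luminescence, normalised to DMSO and no-cell wells; concentration-response curves classed.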
IL1B secr inh: inflammasome signaling inhibition, IL-1 beta readout. THP-1 LPS/ATP IL-1B secretion, AlphaLISA, 16 h; hits give low values. activity change, % at 57.5 µM. 4.7% of 360,000 active. AID 743279; in the data active means activity change below about -50%; inconclusive means mostly about -30% to -49%
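Secreted IL-1B measured by AlphaLISA bead assay after 16 h compound exposure of THP-1 cells; compounds (final up to 57.5 uM) added 1 h before LPS (250 ng/mL) and ATP (1.25 mM) stimulation; lower signal means less secretion.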
TDP1 cell CPT: DT40-hTDP1 cell growth loss with CPT. AID 686979. chicken DT40 Tdp1-/-;hTDP1 cells + 20 nM CPT, ATP luminescence, 48 h. 12% of 420,000 active. Potency, µM (titrated, usually from 46.2 µM), inactives show at the highest dose activity change, negative = growth inhibition, hits mostly inhibitors; further: potency means the concentration at half of the fitted maximal effect; nearly all actives have a fitted effect of over 55% in size
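Chicken DT40 Tdp1-/- cells stably complemented with human TDP1 were seeded at 400 cells/well in medium containing 20 nM camptothecin, exposed to pin-transferred compounds, and grown at 37 °C for at least 48 hr. Viability was read as ATP luminescence.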
uPA generation: inhibitors of cell surface uPA generation; cell surface uPA generation assay, qHTS; Potency, µM (top dose mostly 38.3 µM), without a hit: at the highest dose activity change, negative = inhibition, most hits filed as inhibitors; 0.31% of 330,000 active; active means well fitted inhibition curve with a large enough effect; inconclusive means small, poorly fitted or top-dose-only effect; inactive means no such curve, though single readings can be large or run the other way; tested in mouse RAW 264.7 cells; further: potency means the concentration at half of the fitted maximal effect; nearly all actives have a fitted effect of over 55% in size
TDP1 cell noCPT: qHTS for Inhibitors of human tyrosyl-DNA phosphodiesterase 1 (TDP1): qHTS in cells in absence of CPT | DT40 Tdp1-/- hTDP1 cells, no CPT, ATP luminescence, 48 h | 15% of 420,000 active | Potency, µM (top dose mostly 46.2 µM), inactives show at the highest dose activity change, negative = growth inhibition, most hits filed as inhibitors; further: potency means the concentration at half of the fitted maximal effect; nearly all actives have a fitted effect of over 55% in size
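Seeded 400 DT40-hTDP1 cells/well (vehicle DMSO, no 20 nM CPT); pinned compounds; ≥48 hr at 37 °C; CellTiter-Glo luminescence as viability measure.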
HT1080-NT tox: kills 2HG-producing HT-1080-NT fibrosarcoma cells; HT-1080-NT fibrosarcoma viability, CellTiter-Glo ATP luminescence, 48 h; Potency, µM (doses to about 46.1 µM), without a hit: top-dose activity, negative = less viability, actives largely listed as cytotoxic; 1.6% of 360,000 active; AID 686970;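 further: NT is the 2HG producing partner of a matched IDH1 knockdown line; potency means the concentration at half of the fitted maximal effect; 0% = DMSO-treated cells and -100% = media-only wells without cells; nearly all actives have a fitted effect of over 55% in size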
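Viability by CellTiter-Glo luminescence after 48 h compound exposure at 37C of HT-1080-NT cells (750/well, RPMI, 5% FBS). % activity scaled between DMSO wells and medium-only wells, then curve-fitted and categorized by curve class.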
Active calls of the source: *. Unless noted, the call rests on the fitted dose curve; in most records, active means well fitted curve in the direction sought with a large enough effect; inconclusive means small, poorly fitted or top-dose-only effect, or another doubt; inactive means no such curve, though single readings can be large; an effect the other way counts as inactive or inconclusive. Unless noted, on the % scale 0 is the no-effect control and ±100 the full control effect.

Results for Cc1ccc(C)c(OCCC(=O)OCC(=O)N2CCN(S(=O)(=O)c3ccc(Cl)cc3)CC2)c1 ?
HT1080 IDH1KD tx: -3%; IL1B secr inh: -15; TDP1 cell CPT: inconclusive; uPA generation: 10µM*; TDP1 cell noCPT: inconclusive; HT1080-NT tox: -2%

What do the screens show for `Cn1cccc1C(=O)N1CCC2(CC1)CN(C(c1ccccc1)c1ccccc1)C2`?
TDP1 cell CPT: inconclusive; TDP1 cell noCPT: 12µM*

What do the screens show for `O=C(c1ccccc1F)n1c2c(c3ccccc31)CCCC2`?
HT1080 IDH1KD tx: 15µM*; IL1B secr inh: 13; TDP1 cell CPT: 23µM*; uPA generation: inconclusive; TDP1 cell noCPT: inconclusive; HT1080-NT tox: inconclusive

How did COc1ccc(-c2nc(CC(=O)O)cs2)cc1 do in these assays?
HT1080 IDH1KD tx: inconclusive; IL1B secr inh: 0; TDP1 cell CPT: 2%; uPA generation: 2%; TDP1 cell noCPT: -25%; HT1080-NT tox: 26%

What do the screens show for `COc1cccc(N(CC(=O)N2CCC(C)CC2)S(=O)(=O)c2ccc(C)cc2)c1`?
TDP1 cell CPT: 21µM*; TDP1 cell noCPT: 15µM*

Results for Cc1nc2c(c3c1[nH]c1ccccc13)C(O)CC(C)(C)C2 (configuration not stated) ?
HT1080 IDH1KD tx: -1%; IL1B secr inh: -11; TDP1 cell CPT: 18µM*; uPA generation: 7%; TDP1 cell noCPT: inconclusive; HT1080-NT tox: 0%

What do the screens show for `Cc1cccc(C(=O)OCC(=O)c2c(N)n(CC(C)C)c(=O)n(C)c2=O)c1O`?
HT1080 IDH1KD tx: -27%; IL1B secr inh: -3; TDP1 cell CPT: 23µM*; uPA generation: -7%; TDP1 cell noCPT: 23µM*; HT1080-NT tox: inconclusive

What do the screens show for `O=C1c2sc3nc4ccccc4n3c2C(=O)N1c1ccccc1Cl`?
HT1080 IDH1KD tx: -30%; IL1B secr inh: inconclusive; TDP1 cell CPT: 2.6µM*; uPA generation: 0%; TDP1 cell noCPT: 7.3µM*; HT1080-NT tox: -16%

How did O=C1CC(Sc2ncccn2)C(=O)N1c1ccccc1C(F)(F)F (configuration not stated) do in these assays?
HT1080 IDH1KD tx: 2%; IL1B secr inh: -80*; TDP1 cell CPT: inconclusive; uPA generation: -3%; TDP1 cell noCPT: inconclusive; HT1080-NT tox: -10%

What do the screens show for `Fc1ccc(NC(=S)N/N=C/c2cccc(Br)c2)c(F)c1`?
HT1080 IDH1KD tx: 2%; IL1B secr inh: -4; TDP1 cell CPT: 6.5µM*; uPA generation: 2%; TDP1 cell noCPT: 4.1µM*; HT1080-NT tox: inconclusive

What do the screens show for `COc1ccc(NC(=S)Nc2cccc3ccccc23)cc1OC`?
HT1080 IDH1KD tx: -2%; IL1B secr inh: 6; TDP1 cell CPT: -23%; uPA generation: -5%; TDP1 cell noCPT: -7%; HT1080-NT tox: 0%

What do the screens show for `CN1c2ccccc2C(C)(C)C12CC(c1ccc(S(=O)(=O)N3CCCCC3)cc1)=NO2` (configuration not stated)?
HT1080 IDH1KD tx: -21%; IL1B secr inh: -9; TDP1 cell CPT: inconclusive; uPA generation: 8%; TDP1 cell noCPT: 21µM*; HT1080-NT tox: -3%

What do the screens show for `S=c1nc(-c2ccccc2)[nH]c2ccc(Br)cc12`?
HT1080 IDH1KD tx: -7%; IL1B secr inh: 18; TDP1 cell CPT: 2%; uPA generation: -4%; TDP1 cell noCPT: inconclusive; HT1080-NT tox: -2%

Results for COc1ccccc1OCCCN1CCC(C(O)(c2ccccc2)c2ccccc2)CC1 ?
HT1080 IDH1KD tx: 16µM*; IL1B secr inh: -54*; TDP1 cell CPT: inconclusive; TDP1 cell noCPT: 21µM*; HT1080-NT tox: 21µM*

Results for CCCNC(=O)C1(C)CCN(CCOc2ccc(Cl)cc2)C1 (configuration not stated) ?
HT1080 IDH1KD tx: -1%; IL1B secr inh: -8; TDP1 cell CPT: -27%; TDP1 cell noCPT: -22%; HT1080-NT tox: -6%

How did COc1ccccc1-c1cc(NC=O)c2ncc(-c3cccc(C(=O)N(C)C)c3)n2c1 do in these assays?
HT1080 IDH1KD tx: inconclusive; IL1B secr inh: 19; TDP1 cell CPT: inconclusive; TDP1 cell noCPT: inconclusive; HT1080-NT tox: inconclusive
